# PubChem BioAssay
# Calls of active or inactive are those of the source. Unless noted, how the calls were made is not given here.
# Experiments:
# [1] = A549 cell viability effects, profiling panel, calcein-AM fluorescence, 48 h, basal (AID 1162); conditions: higher = more signal; further: test concentration not given here
# [2] = adipocyte viability effects, profiling panel, cell-based, 3T3-L1 adipocytes, calcein-AM fluorescence, 48 h, basal (AID 1163); conditions: 3T3-L1 adipocytes viability, higher = more signal; further: test concentration not given here
# [3] = HepG2 cell viability effects, profiling panel, calcein-AM fluorescence, 48 h, basal (AID 1164); conditions: higher = more signal; further: test concentration not given here
# [4] = MM1S cell viability effects, profiling panel, calcein-AM fluorescence, 48 h, basal (AID 1165); conditions: higher = more signal;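 further: viability of MM1S multiple myeloma cells under basal unstimulated conditions; test concentration not given here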
# [5] = basal RPMI8226 viability, no added stimulus, profiling panel, cell-based, calcein-AM fluorescence, 48 h, PK04 Diversity Set (AID 1166); conditions: RPMI8226 myeloma viability, higher = more signal;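 further: cells grown under basal conditions without added stimulus; test concentration not given here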
# [6] = basal HepG2 mitochondrial membrane potential changes, profiling panel, cell-based, JC-1 fluorescence, 24 h, 100 nL compound (AID 1167); conditions: higher = more signal; further: test concentration not given here
# [7] = basal 3T3-L1 adipocyte mitochondrial potential changes, profiling panel, cell-based, JC-1 fluorescence, 3T3-L1 adipocytes, 24 h, 100 nL compound (AID 1168); conditions: JC-1 mitochondrial fluorescence, higher = more signal, called active from +8 up or from −8 down; further: test concentration not given here
# [8] = basal RPMI8226 mitochondrial membrane potential changes, profiling panel, cell-based, JC-1 fluorescence, 24 h, 100 nL compound (AID 1169); conditions: RPMI8226 myeloma, JC-1 mitochondrial potential fluorescence, higher = more signal; further: test concentration not given here
# [9] = basal MM1S mitochondrial membrane potential changes, profiling panel, cell-based, JC-1 fluorescence, 24 h, 100 nL compound (AID 1170); conditions: higher = more signal; further: test concentration not given here
# [10] = A549 lung cancer cell viability effects, profiling panel, resazurin fluorescence, 24 h, PK04 Diversity Set (AID 1171); conditions: higher = more signal, called active from +8 up or from −8 down; further: test concentration not given here
# [11] = HepG2 liver cancer cell viability effects, profiling panel, resazurin fluorescence, 24 h, PK04 Diversity Set (AID 1172); conditions: higher = more signal; further: test concentration not given here
# [12] = basal S. cerevisiae growth modulation, no modifier, primary screen, OD600, strain BY4716, 24 h, basal condition (AID 1173); conditions: OD600, 24 h, higher = more signal, called active from +8 up or from −8 down
# [13] = MM1S myeloma cell viability, profiling panel, resazurin fluorescence, basal, 24 h, PK04 Diversity Set (AID 1174); conditions: higher = more signal, called active from +8 up or from −8 down;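 further: MM1S multiple myeloma cell line; test concentration not given here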
# [14] = target: Dihydroorotate dehydrogenase (quinone), mitochondrial (Plasmodium falciparum (isolate 3D7)) (UniProt Q08210); assay: PfDHODH enzyme inhibitors, primary screen, biochemical, C-terminal His tag, absorbance 600 nm (AID 1175); conditions: DCIP absorbance 600 nm, higher = more signal, called active from +8 up or from −8 down;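 further: recombinant parasite enzyme with a five histidine tag at its C terminus; test concentration not given here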
# [15] = P. aeruginosa biofilm formation inhibitors, primary screen, strain PAO1, LB-PBS medium, absorbance 600 nm (AID 1176); further: test concentration not given here; conditions: P. aeruginosa PAO1 growth/biofilm, A600, 12 h; higher = more signal
# [16] = S. cerevisiae RM11-1a growth modifiers, primary screen, strain RM11-1a, OD600, basal, 24 h (AID 1177); conditions: OD600, 24 h, higher = more signal, called active from +8 up or from −8 down;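 further: cultures grown under basal conditions with no added stressor; test concentration not given here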
# [17] = E. coli acrAB mutant growth effects, primary screen, E. coli filamentation inducers, strain DRC39, OD650, 24 h (AID 1178); conditions: higher = more signal, called active from +8 up or from −8 down;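 further: growth measured as culture turbidity by optical density at 650 nm; test concentration not given here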
# [18] = E. coli acrAB mutant growth effects, primary screen, E. coli filamentation inducers, strain DRC39, OD650, 48 h (AID 1179);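 further: screen aims at cell division blockers that make cells filament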; conditions: E. coli DRC39 delta-acrAB growth, higher = more signal, called active from +8 up or from −8 down
# [19] = RPMI8226 myeloma cell viability, profiling panel, resazurin fluorescence, basal, 24 h, PK04 Diversity Set (AID 1180); conditions: higher = more signal;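 further: RPMI8826 multiple myeloma cell line at 5000 cells per well; test concentration not given here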
# [20] = target: E3 ubiquitin-protein ligase XIAP (Homo sapiens) (UniProt P98170); assay: XIAP binders, primary screen, biophysical, small-molecule microarray, fluorescence 635 nm (AID 1181); conditions: small-molecule microarray binding, higher = more signal;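 further: score merges 667 nm emission and signal to noise over triplicate slides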
# E3 ubiquitin-protein ligase XIAP (Homo sapiens), sequence (P98170 whole entry, looked up): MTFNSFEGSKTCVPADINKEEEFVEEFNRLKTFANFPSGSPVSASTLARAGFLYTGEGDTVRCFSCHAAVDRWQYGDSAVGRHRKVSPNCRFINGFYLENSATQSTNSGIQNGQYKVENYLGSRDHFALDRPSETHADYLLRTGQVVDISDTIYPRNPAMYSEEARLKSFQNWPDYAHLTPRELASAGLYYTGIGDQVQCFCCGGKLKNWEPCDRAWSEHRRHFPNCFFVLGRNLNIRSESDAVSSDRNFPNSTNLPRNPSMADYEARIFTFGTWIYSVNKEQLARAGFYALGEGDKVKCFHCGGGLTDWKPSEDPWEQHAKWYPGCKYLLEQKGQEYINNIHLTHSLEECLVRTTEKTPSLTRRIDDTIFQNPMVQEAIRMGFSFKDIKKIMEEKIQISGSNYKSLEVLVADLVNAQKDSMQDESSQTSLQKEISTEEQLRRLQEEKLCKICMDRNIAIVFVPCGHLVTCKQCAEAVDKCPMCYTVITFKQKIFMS
# Dihydroorotate dehydrogenase (quinone), mitochondrial (Plasmodium falciparum (isolate 3D7)), sequence (Q08210 whole entry, looked up): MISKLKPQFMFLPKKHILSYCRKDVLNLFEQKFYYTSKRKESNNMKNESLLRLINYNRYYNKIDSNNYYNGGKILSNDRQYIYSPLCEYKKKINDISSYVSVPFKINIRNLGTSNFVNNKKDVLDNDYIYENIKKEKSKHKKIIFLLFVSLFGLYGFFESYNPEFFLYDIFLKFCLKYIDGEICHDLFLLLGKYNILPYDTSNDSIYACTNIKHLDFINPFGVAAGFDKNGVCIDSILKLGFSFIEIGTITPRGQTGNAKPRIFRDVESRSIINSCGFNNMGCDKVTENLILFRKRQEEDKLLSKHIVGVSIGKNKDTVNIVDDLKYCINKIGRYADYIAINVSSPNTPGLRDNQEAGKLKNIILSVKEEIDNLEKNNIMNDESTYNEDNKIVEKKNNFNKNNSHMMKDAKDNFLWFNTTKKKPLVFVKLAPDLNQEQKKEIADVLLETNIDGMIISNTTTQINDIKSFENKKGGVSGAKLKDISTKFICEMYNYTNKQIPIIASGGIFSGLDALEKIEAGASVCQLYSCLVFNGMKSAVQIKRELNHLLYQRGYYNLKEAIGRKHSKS
SMILES,z-score [1],z-score [2],z-score [3],z-score [4],z-score [5],z-score [6],z-score [7],z-score [8],z-score [9],z-score [10],z-score [11],z-score [12],z-score [13],composite z-score [14],z-score [15],z-score [16],z-score [17],z-score [18],z-score [19],composite z-score [20]
COCCOC(=O)N1C(=O)[C@@]2(c3cc(C#Cc4ccc(OC)cc4)ccc31)[C@H](C(=O)Nc1nc3ccccc3s1)[C@H]1C(=O)O[C@H](c3ccccc3)[C@H](c3ccccc3)N1[C@@H]2c1ccc(O)cc1,0.373,1.31,-0.375,-1.18,-1,-2.78,1.1 (inactive),-0.544,-0.766,0.0344 (inactive),-0.154,-0.43 (inactive),0.529 (inactive),1.17 (inactive),0.609 (inactive),0.735 (inactive),0.275 (inactive),-0.591 (inactive),0.85,0.012
C=C(/C(=C/C[C@H](OC(C)=O)c1cccc(OCCO)c1)c1cnc2ccccc2c1)C(C)C,0.336,0.811,0.0181,-0.861,0.0738,1.28,0.224 (inactive),0.649,-0.105,0.236 (inactive),-0.196,0.644 (inactive),-0.0992 (inactive),-5.52 (inactive),-0.0099 (inactive),1.51 (inactive),0.636 (inactive),0.363 (inactive),0.573,-0.0773
COC(=O)[C@@]1(Cc2ccc(OC)cc2)[C@H]2c3cc(C(=O)N4CCCC4)n(Cc4c(-c5ccccc5)noc4C)c3C[C@H]2CN1C(=O)c1ccccc1,-0.893,-0.451,-0.176,-2.72,-4.68,0.128,-0.732 (inactive),-0.774,-1.52,0.356 (inactive),-0.338,1.63 (inactive),-0.39 (inactive),0.486 (inactive),-0.526 (inactive),1.18 (inactive),0.343 (inactive),-0.57 (inactive),-0.61,-0.0048
COc1ccc(CCNC(=O)[C@@]2(Sc3ccc(C)cc3)CC(=O)N(C3Cc4ccccc4C3)[C@@H]2c2ccc(CO)cc2)cc1,-0.342,0.67,-1.16,-0.729,-1.35,-0.114,-0.775 (inactive),-0.608,-0.885,0.358 (inactive),0.115,0.293 (inactive),-1.13 (inactive),-0.396 (inactive),0.31 (inactive),-0.255 (inactive),0.514 (inactive),0.005 (inactive),0.136,2.04
